# PAFAH2 FP inh – PAFAH2 enzyme inhibitors, primary screen, biochemical, fluorescence polarization, human; Platelet-activating factor acetylhydrolase 2, cytoplasmic (Homo sapiens), Q99487; recombinant PAFAH2, FP-rhodamine activity probe; inhibition, % at 3.39 µM; 340,000 compounds, 0.99% hits; AID 492956, 2010;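 active = inhibition above the mean over all tested compounds plus 3 SD, cut at about 30% in these data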;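 note: inhibitors block probe labeling of enzyme so polarization drops; 0% = enzyme with DMSO and 100% = wells lacking PAFAH2 protein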
# PAFAH1B3 inh – PAFAH1B3 enzyme inhibitors, primary screen, biochemical, fluorescence polarization, human | inhibition, % at 3.39 µM | Platelet-activating factor acetylhydrolase IB subunit alpha1 (Homo sapiens), Q15102 | recombinant PAFAH1B3, FP-rhodamine probe | 340,000 compounds, 0.28% hits | AID 492972, 2010;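 active = inhibition above the screen-wide average of all tested compounds plus 3 SD, cut at about 25% in these data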;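 note: 0% = enzyme with DMSO only and 100% = wells lacking PAFAH1B3 protein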
# Target sequence (Q15102 whole entry, looked up): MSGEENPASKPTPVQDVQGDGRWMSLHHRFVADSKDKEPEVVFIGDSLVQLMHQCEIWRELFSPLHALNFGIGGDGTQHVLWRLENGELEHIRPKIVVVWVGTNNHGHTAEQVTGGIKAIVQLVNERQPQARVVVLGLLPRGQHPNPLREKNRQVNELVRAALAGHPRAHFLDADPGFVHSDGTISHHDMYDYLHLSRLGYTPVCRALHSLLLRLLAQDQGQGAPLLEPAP
# pPAFAH FP inh – pPAFAH enzyme inhibitors, primary screen, biochemical, fluorescence polarization, human; 330,000 compounds, 1.5% hits; inhibition, % at 3.39 µM; recombinant pPAFAH, FP-rhodamine probe fluorescence polarization;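 active = inhibition above the mean inhibition across the screen plus 3 SD, cut at about 25% in these data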;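 note: inhibitors block binding of the rhodamine activity-based probe so polarization drops; 0% = enzyme with DMSO and 100% = wells lacking pPAFAH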
# PAFAH1B2 FP inh – PAFAH1B2 enzyme inhibitors, primary screen, biochemical, fluorescence polarization, human | AID 492953, 2010 | recombinant PAFAH1B2, FP-rhodamine activity probe | 340,000 compounds, 1.2% hits | inhibition, % at 3.39 µM;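 active = inhibition above the mean of all tested compounds plus 3 SD, cut at about 24% in these data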;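 note: 0% = enzyme with DMSO and 100% = wells lacking PAFAH1B2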
# TCR CD3 inh – inhibitors of human TCR-CD3 interaction, primary screen, biochemical, fluorescence, TAMRA-labeled TCR probe | inhibition, % at 9.4 µM | 360,000 compounds, 0.37% hits; in the data active = inhibition above about 19%;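 note: recombinant mutant TCR 2C K166C tagged with TAMRA read by polarization; 0% = receptor in buffer alone and 100% = receptor with positive control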
# PAFAH2 confirm – PAFAH2 enzyme inhibitors, confirmation, biochemical, fluorescence polarization, human; recombinant PAFAH2, FP-rhodamine activity probe; AID 493030, 2011; inhibition, % at 3.39 µM; 2,300 compounds, 65% hits; shares compounds with PAFAH2 FP inh;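 active = mean inhibition over three repeats above a set limit taken from the earlier primary screen, cut at about 30% in these data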;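 note: inhibitor blocks binding of rhodamine activity probe so polarization falls; 0% = enzyme with DMSO and 100% = wells lacking PAFAH2 protein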
# The depositor's hits bear a star; x = no result shown. Hits are enriched below; roughly 2.7% of the tested compounds scored in any of these assays.
SMILES,PAFAH2 FP inh,PAFAH1B3 inh,pPAFAH FP inh,PAFAH1B2 FP inh,TCR CD3 inh,PAFAH2 confirm
CCCNC(=O)C(Cc1cccc(Cl)c1)NC(=O)c1ccccc1 (stereo unspecified),7,6,-2,3,-6,x
Cc1ccc(S(=O)(=O)N2CCOCC2)cc1NC(=O)COC(=O)c1cccc(Cl)c1Cl,41*,-1,x,3,3,27
CC(=O)N(C)c1ccc(N=Cc2cc3c(cc2[N+](=O)[O-])OCO3)cc1,6,3,7,4,8,x
CC1CC(=O)Nc2ccccc2N1C(=O)CSc1nnnn1C (stereo unspecified),-1,2,-5,6,1,x
O=C(OCc1nc2ccccc2c(=O)[nH]1)c1cccs1,42*,1,2,-5,-2,29
O=C1C(=O)c2ccccc2C(O)=C1c1ccccc1F,5,2,1,4,-10,x
Cc1csc(Sc2ccc(C(=O)OCC(=O)Nc3ccc(F)cc3[N+](=O)[O-])cc2[N+](=O)[O-])n1,34*,6,5,0,-4,18
CSc1ccccc1NC(=O)COC(=O)/C=C/c1ccco1,63*,-12,6,4,x,44*
Cc1ccc(F)cc1C(=O)N1CCOCC1c1cc(C(=O)NCc2ccccc2)no1 (stereo unspecified),x,x,x,x,-6,x
O=C(Cc1c[nH]c2ccccc12)Nc1ccc(Nc2cccnc2)c(-c2ccc(-c3ccccc3)cc2F)c1,x,x,x,x,0,x
COc1ccc(C(=O)OCC(=O)NCC2CCCO2)c(F)c1 (stereo unspecified),38*,4,8,3,6,34*
O=C(COC(=O)C1=COCCO1)NC1CCCCCCC1,76*,9,2,3,-10,74*
Cc1ccsc1C(=O)NCc1ccc(Cl)cc1,x,x,-4,x,-1,x
CCCCCCCCC[n+]1cccc2c3ccccc3ccc21,-2,-1,7,2,x,x
O=C(COC(=O)/C=C/c1ccc(F)cc1)Nc1cccc(S(=O)(=O)N2CCCC2)c1,53*,0,1,-1,2,44*
CCN(CC)S(=O)(=O)c1ccc(O)c(C(=O)OCC(=O)N2c3ccccc3CC2C)c1 (stereo unspecified),75*,2,16,16,3,75*
CC1CCCC(NC(=O)COC(=O)/C=C/c2ccc3c(c2)OCO3)C1C (stereo unspecified),82*,1,4,4,6,75*
CCC(C)NC(=O)C1(N2C(=O)c3ccccc3C2=O)CCCC1 (stereo unspecified),0,7,x,0,6,x
COc1ccc2c(c1)C(C)(CCN)C(=O)N2C (stereo unspecified),-8,8,2,0,0,x
Cc1nn2c3c(cnc2c1-c1ccccc1)C(=O)CCC3,-4,8,-5,3,-2,x
O=C(O)c1ccc(N2C(=O)CC(N3C(=O)/C(=C/c4ccc(Cl)cc4)SC3=S)C2=O)cc1 (stereo unspecified),-7,13,-2,3,-7,x
CCN=C1NC(CCc2ccccc2)C(C(=O)OC)=C(C)N1Cc1ccc(C(F)(F)F)cc1 (stereo unspecified),x,x,x,x,3,x
Cc1ccc(C(=O)OCC(=O)NC2CCCc3ccccc32)o1 (stereo unspecified),33*,-1,2,5,-6,9
COc1ccc(C(=O)NCC2CCN(C(=O)C(=O)c3cc4ccccc4o3)CC2)c(OC)c1,x,x,x,x,-2,x
CCOc1ccc(C(=O)OCC(=O)NC(C)C)cc1,55*,0,2,-1,-5,43*
O=C(COC(=O)c1ccc(O)cc1)c1ccc2c(c1)OCCO2,14,0,x,3,10,x
C=CCNC(=S)Nc1ccc2nsnc2c1,7,7,3,6,2,x
COc1cccc(C(=O)OCn2nnc3ccccc3c2=O)c1,37*,9,1,7,2,21

# Assay outcomes from PubChem.
